Laboratory results published in PubChem BioAssay (Tox21).
Results filed as inconclusive are left out. Active and inactive are the calls of the source. Unless noted, calls come from the whole dose curve; as a rule, active = well fitted curve in the direction sought with a large enough effect in the repeat runs; inconclusive = weak or mixed curves; inactive = flat fitted curve, though single readings scatter.

Experiments:
[1] = qHTS assay to test for compound auto fluorescence at 535 nm (green) in HEK293 cells (AID 720680); details: green autofluorescence 485/535 nm; series mostly up to 91.3 µM
[2] = qHTS assay to test for compound auto fluorescence at 460 nm (blue) in HEK293 cell free culture (AID 720681); details: cell-free medium, autofluorescence 405/460 nm (blue); series mostly up to 91.3 µM
Procedure, shortened: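 Test compounds were pinned into cell-free culture medium (DMEM with 10% FBS) and fluorescence was read directly at Ex/Em 405/460 nm. Signals were expressed as fluorescence equivalents of triamterene, with DMSO vehicle as control.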

[3] = qHTS assay to test for compound auto fluorescence at 590 nm (red) in HEK293 cell free culture (AID 720683); details: cell-free medium autofluorescence, Ex540/Em590 red; series mostly up to 91.3 µM
Procedure, shortened: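 Tox21 10K library compounds were pinned into cell-free DMEM with 10% FBS and fluorescence was read at excitation 540 nm. Activity is expressed as Rose Bengal sodium equivalency.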

[4] = qHTS assay to test for compound auto fluorescence at 590 nm (red) in HepG2 cell free culture (AID 720684); details: cell-free medium autofluorescence, red 540/590 nm; series mostly up to 91.3 µM
Procedure, shortened: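 Red fluorescence (540 nm excitation, 590 nm emission) was measured after compound transfer into cell-free MEM supplemented with 10% FBS. Values are equivalencies against Rose Bengal sodium.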

[5] = qHTS assay to test for compound auto fluorescence at 535 nm (green) in HepG2 cell free culture (AID 720686); details: Cell-free medium, green autofluorescence 485/535 nm; series mostly up to 91.3 µM
[6] = qHTS assay to test for compound auto fluorescence at 460 nm (blue) in HepG2 cells (AID 720687); details: autofluorescence 405/460 nm, 1 h; series mostly up to 91.3 µM
Procedure, shortened: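 Cells (2,000/well in MEM with 10% FBS) attached overnight at 37 C, then were exposed to compound or DMSO for 1 hr at 37 C, 5% CO2. Fluorescence read at Ex/Em 405/460 nm, expressed as triamterene-equivalent signal.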

[7] = target: Glucocorticoid receptor (Homo sapiens) (UniProt P04150); assay: qHTS assay to identify small molecule agonists of the glucocorticoid receptor (GR) signaling pathway (AID 720691; active = well fitted activation curve with a large enough effect in the signal ratio in the repeat runs, not every such curve was filed as active; the % refers to the signal ratio); details: GR-bla HeLa, beta-lactamase reporter ratio, 18 h; series mostly up to 62.4 µM
Procedure, shortened: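 Beta-lactamase reporter activity, read as fluorescence intensity, was measured in GR-bla HeLa cells exposed to compounds for 18 h at 37 C and then loaded with LiveBLAzer B/G FRET substrate for 2 h at room temperature.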

[8] = target: Glucocorticoid receptor (Homo sapiens) (UniProt P04150); assay: qHTS assay to identify small molecule antagonists of the glucocorticoid receptor (GR) signaling pathway (AID 720692; active = well fitted inhibition curve with a large enough effect in the signal ratio in the repeat runs, not every such curve was filed as active; the % refers to the signal ratio); details: GR-bla HeLa, beta-lactamase FRET ratio, dexamethasone-stimulated, 18 h; series mostly up to 58.5 µM
Procedure, shortened: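 Fluorescence from cleaved LiveBLAzer B/G FRET substrate reports GRE-driven beta-lactamase in HeLa cells; compounds are tested against 5 nM dexamethasone (final) over 18 h at 37 C, substrate incubation 2 h at room temperature.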

[9] = qHTS assay to test for compound auto fluorescence at 460 nm (blue) in HepG2 cell free culture (AID 720685); details: Cell-free culture medium, blue autofluorescence 405/460 nm; series mostly up to 91.3 µM
Procedure, shortened: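 Compound (23 nL) or DMSO pinned into cell-free MEM with 10% FBS; blue fluorescence read at 405/460 nm excitation/emission, expressed as auto-fluorescence equivalency to triamterene.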

Measured: Potency

Glucocorticoid receptor (Homo sapiens), sequence (P04150 whole entry, looked up): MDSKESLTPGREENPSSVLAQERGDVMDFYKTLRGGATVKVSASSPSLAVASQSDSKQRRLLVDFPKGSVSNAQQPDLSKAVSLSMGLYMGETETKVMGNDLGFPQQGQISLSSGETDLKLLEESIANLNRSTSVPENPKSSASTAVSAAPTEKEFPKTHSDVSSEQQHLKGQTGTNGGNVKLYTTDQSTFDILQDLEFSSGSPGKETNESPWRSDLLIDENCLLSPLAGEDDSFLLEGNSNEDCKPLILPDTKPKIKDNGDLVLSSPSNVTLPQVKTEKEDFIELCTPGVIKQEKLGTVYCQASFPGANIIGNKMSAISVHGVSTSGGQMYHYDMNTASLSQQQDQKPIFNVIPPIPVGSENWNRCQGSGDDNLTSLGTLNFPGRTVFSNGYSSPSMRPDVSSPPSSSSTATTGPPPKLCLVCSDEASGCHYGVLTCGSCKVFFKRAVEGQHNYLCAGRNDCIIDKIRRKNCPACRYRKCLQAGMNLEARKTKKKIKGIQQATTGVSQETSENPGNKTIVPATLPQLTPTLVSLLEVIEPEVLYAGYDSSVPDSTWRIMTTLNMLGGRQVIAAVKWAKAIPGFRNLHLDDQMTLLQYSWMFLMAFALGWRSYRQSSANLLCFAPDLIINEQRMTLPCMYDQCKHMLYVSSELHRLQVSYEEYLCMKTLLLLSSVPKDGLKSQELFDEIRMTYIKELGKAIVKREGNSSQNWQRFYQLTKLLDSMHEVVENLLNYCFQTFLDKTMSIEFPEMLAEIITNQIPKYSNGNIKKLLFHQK

CC(=O)c1ccc(OCC(=O)N2CCCCC2)cc1
not listed: [9]
inactive: all other assays above

CCCCCCCCCCCCOC(C)=O
not listed: [7] | [8]
inactive: all other assays above

COC(/C=C(\C)CCC=C(C)C)OC
inactive: all assays above

CC(=O)OC(C)c1ccccc1 (stereo not given)
not listed: [7]
inactive: all other assays above

C=CCOc1c(Br)cc(C(C)(C)c2cc(Br)c(OCC=C)c(Br)c2)cc1Br
not listed: [6] | [8]
inactive: all other assays above

CC1=CC[C@H](CC=O)C1(C)C
not listed: [4] | [6] | [8]
inactive: all other assays above
